Measurements reported in PubChem BioAssay (NCATS).
Results filed as inconclusive are left out. Entries that show only a call come without a potency. The source made the active and inactive calls. The call rests on the fitted dose curve; in most records, active means well fitted inhibition curve with a large enough effect; inconclusive means small, poorly fitted or top-dose-only effect; inactive means flat fitted curve, though single readings scatter.

Experiments:
Test in all cases: qHTS profiling for inhibitors of Plasmodium falciparum proliferation (AID 504749); further: nearly all actives have a fitted effect of over 60% in size
Settings in all cases: P. falciparum in erythrocytes, SYBR Green DNA, 72 h; series mostly up to 28.7 µM
CP201 = system: CP201
Summary of the method: (§1)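 P. falciparum-infected erythrocytes (0.3% parasitemia, 2.5% hematocrit) incubated with compound 72 h at 37 C, 5% CO2. Parasite DNA detected by SYBR Green after lysis, overnight at room temperature; normalised to 0.29 uM artemisinin and DMSO.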

CP217 = system: CP217
Summary of the method: as §1

CP238 = system: CP238
Summary of the method: as §1

CP250 = system: CP250
Summary of the method: as §1

CP252 = system: CP252
Summary of the method: as §1

CP266 = system: CP266
Summary of the method: as §1

CP191 = system: CP191
Summary of the method: as §1

CP192 = system: CP192
Summary of the method: as §1

CP194 = system: CP194
Summary of the method: as §1

CP211 = system: CP211
Summary of the method: as §1

CP215 = system: CP215
Summary of the method: as §1

CP247 = system: CP247
Summary of the method: as §1

CP256 = system: CP256
Summary of the method: as §1

CP262 = system: CP262
Summary of the method: as §1

CP265 = system: CP265
Summary of the method: as §1

CP268 = system: CP268
Summary of the method: as §1

CP269 = system: CP269
Summary of the method: as §1

CP237 = system: CP237
Summary of the method: as §1

CP260 = system: CP260
Summary of the method: as §1
Potency means the concentration at half of the fitted maximal effect.

SMILES	Potency (CP201)	Potency (CP217)	Potency (CP238)	Potency (CP250)	Potency (CP252)	Potency (CP266)	Potency (CP191)	Potency (CP192)	Potency (CP194)	Potency (CP211)	Potency (CP215)	Potency (CP247)	Potency (CP256)	Potency (CP262)	Potency (CP265)	Potency (CP268)	Potency (CP269)	Potency (CP237)	Potency (CP260)
Nc1c2c(nc3ccccc13)CCCC2	inactive	inactive	inactive	inactive	inactive	inactive	–	–	–	–	–	–	–	–	–	–	–	–	–
CC12CC3CC(C)(C1)CC(N)(C3)C2	inactive	inactive	inactive	inactive	inactive	inactive	inactive	inactive	inactive	inactive	inactive	inactive	inactive	inactive	inactive	inactive	inactive	–	–
CN(CCOc1ccc(NS(C)(=O)=O)cc1)CCc1ccc(NS(C)(=O)=O)cc1	inactive	inactive	inactive	inactive	inactive	inactive	inactive	inactive	inactive	inactive	–	inactive	inactive	inactive	inactive	inactive	inactive	inactive	inactive
CC(C)NCC(O)c1ccc(O)c(O)c1 (centres undefined)	inactive	inactive	inactive	inactive	inactive	–	inactive	inactive	inactive	inactive	inactive	inactive	inactive	inactive	inactive	inactive	inactive	inactive	inactive
CCOC(=O)Nc1ccc(NCc2ccc(F)cc2)nc1N	–	10 µM (active)	–	–	8.91 µM (active)	–	11.2 µM (active)	–	–	–	–	12.6 µM (active)	10 µM (active)	12 µM (active)	11.2 µM (active)	–	–	10 µM (active)	11.2 µM (active)
O=C1N(c2ccccc2)c2ccccc2C1(Cc1ccncc1)Cc1ccncc1	inactive	inactive	inactive	inactive	inactive	inactive	inactive	inactive	inactive	inactive	inactive	inactive	inactive	inactive	inactive	inactive	inactive	–	inactive
CCOC(=O)c1ncn2c1CN(C)C(=O)c1cc(F)ccc1-2	inactive	inactive	inactive	inactive	inactive	–	inactive	inactive	inactive	inactive	inactive	inactive	inactive	inactive	inactive	inactive	inactive	inactive	inactive
Cn1ccc2cc3c(cc21)CCN3C(=O)Nc1cccnc1	–	–	–	–	–	–	–	–	–	–	–	–	–	inactive	–	–	–	–	–
Clc1ccc(C(c2ccccc2Cl)C(Cl)Cl)cc1 (centres undefined)	–	inactive	inactive	inactive	inactive	inactive	–	inactive	–	–	–	inactive	inactive	inactive	inactive	–	inactive	inactive	–
CC(COc1ccccc1)N(CCCl)Cc1ccccc1 (centres undefined)	inactive	–	–	inactive	inactive	inactive	inactive	inactive	–	inactive	–	inactive	inactive	inactive	–	–	inactive	11.2 µM (active)	–
COc1ccc2[nH]cc(CCNC(C)=O)c2c1	inactive	inactive	inactive	inactive	inactive	inactive	inactive	inactive	inactive	inactive	–	inactive	inactive	inactive	inactive	inactive	inactive	inactive	inactive
CCC1(c2ccccc2)C(=O)NCNC1=O	inactive	inactive	inactive	inactive	inactive	inactive	inactive	inactive	inactive	inactive	inactive	inactive	inactive	–	inactive	inactive	inactive	inactive	–
CC#C[C@]1(O)CC[C@H]2[C@@H]3CCC4=CC(=O)CCC4=C3[C@@H](c3ccc(N(C)C)cc3)C[C@@]21C	15.1 µM (active)	11.2 µM (active)	–	–	–	–	11.2 µM (active)	–	16.9 µM (active)	13.5 µM (active)	12 µM (active)	8.91 µM (active)	–	–	–	16.9 µM (active)	13.5 µM (active)	11.2 µM (active)	–
O=c1[nH]cc(F)c(=O)[nH]1	–	–	–	–	–	inactive	–	–	–	–	inactive	8.91 µM (active)	–	inactive	–	–	–	–	–
CCCCc1oc2ccccc2c1C(=O)c1cc(I)c(OCCN(CC)CC)c(I)c1	–	5.62 µM (active)	7.94 µM (active)	7.94 µM (active)	11.2 µM (active)	inactive	8.91 µM (active)	–	–	–	15.1 µM (active)	8.91 µM (active)	12.6 µM (active)	–	7.08 µM (active)	–	–	7.08 µM (active)	3.98 µM (active)
CN1CCC(=C2c3ccccc3CC(=O)c3sccc32)CC1	–	–	–	inactive	inactive	inactive	–	inactive	–	–	–	–	–	inactive	10 µM (active)	–	–	–	–
CC(C)(Oc1ccc(C2CC2(Cl)Cl)cc1)C(=O)O (centres undefined)	inactive	inactive	inactive	inactive	inactive	inactive	inactive	inactive	inactive	inactive	inactive	inactive	inactive	–	inactive	inactive	inactive	inactive	inactive
